# Measurements as given in PubChem BioAssay (NCATS).
# Unmarked numbers belong to inactive results. The rule behind the calls is not given here.
# Test system: HIV-1 nucleocapsid protein NCp7 (binding to TG oligonucleotide)
# Experiment: HIV Nucleocapsid (AID 346);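 note: potency is for inhibitors that block NC binding and lower polarization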
# Details: HIV-1 NC / fluorescein-TGTGTGTG probe, fluorescence polarization
# Outline: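 10 nM TG4xF probe with 100 nM nucleocapsid protein in high-salt Hepes pH 7.5 (250mM NaCl) containing 1uM ZnCl2 and reducing agents. Compound inhibition of binding was read as fluorescein polarization after 1 hr at room temperature.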
# Potency is the fitted concentration of half-maximal effect.
row,SMILES,Potency
1,FC(F)(F)c1ccccc1-c1nc(NC2CC2)c2ccccc2n1,> 20 µM
2,COc1ccccc1-c1ccc2ncnc(Nc3ccccc3)c2c1,> 20 µM
3,COc1ccc(-c2nc3cnc(OCc4ccccc4)nc3n(CCC#N)c2=O)cc1,> 20 µM
4,N#Cc1cccc(-c2cc(-n3ccnc3)ncn2)c1,> 20 µM
5,O=C(Nc1ccccc1)N1CCCC2(CCN(C(=O)c3csnn3)CC2)C1,> 20 µM
6,O=C(c1ccncc1)N1CCC2(CCN(Cc3cc(C(F)(F)F)cc(C(F)(F)F)c3)CC2)CC1,> 20 µM
7,COc1ccc2[nH]cc(CCNc3nc(-c4cccc(NS(C)(=O)=O)c4)nc4ccccc34)c2c1,> 20 µM
8,N#Cc1cccc(-c2ccc3ncnc(N4CCNCC4)c3c2)c1,> 20 µM
9,O=C(c1cnccn1)N1CCC[C@@]2(CCN(Cc3ccccc3)C2)C1,> 20 µM
10,N#CCCn1c(=O)c(CCc2ccccc2)nc2cnc(N3CCOCC3)nc21,> 20 µM
11,N#Cc1ccccc1-c1ccc2ncnc(N3CCNCC3)c2c1,> 20 µM
12,O=C(c1ccco1)N1CCC2(CCCN(C(c3ccccc3)c3ccccc3)C2)CC1,> 20 µM
13,COc1cccc(Cn2c(=O)c(C)nc3cnc(Oc4cccc(Cl)c4)nc32)c1,> 20 µM
14,CCNc1ncc2nc(-c3ccccc3)c(=O)n(-c3ccc(OC)cc3)c2n1,> 20 µM
15,Cc1noc(C)c1C(=O)N1CCC[C@@]2(CCN(c3ccccc3)C2)C1,> 20 µM
16,Cn1cc(-c2nc3cnc(N4CCNCC4)nc3n(C)c2=O)c2ccccc21,> 20 µM
17,COC(=O)N1CCC[C@@]2(CCN(Cc3nccs3)C2)C1,> 20 µM
18,CS(=O)(=O)N1CCC2(CCCN(c3ncccn3)C2)CC1,> 20 µM
19,Cc1nc2cnc(Nc3ccccc3)nc2n(CCC#N)c1=O,> 20 µM
20,COc1ccccc1-c1nc(NC2CC2)c2ccccc2n1,> 20 µM

row,SMILES,Potency
1,COc1ccc(NC(=O)N2CCCC3(CCN(C(C)=O)CC3)C2)cc1,> 20 µM
2,CN(C)c1ncc2nc(-c3ccc(F)cc3)c(=O)n(C[C@H]3CCCO3)c2n1,> 20 µM
3,Clc1ccccc1-c1ccc2ncnc(NCc3cccnc3)c2c1,> 20 µM
4,Cc1noc(C)c1C(=O)N1CCC2(CC1)CN(c1ccccc1)C2,> 20 µM
5,O=c1c(-c2ccc(Cl)cc2)nc2cncnc2n1Cc1ccccc1Cl,> 20 µM
6,N#Cc1ccc(CN2CCC3(CC2)CCN(C(=O)c2ccco2)CC3)cc1,> 20 µM
7,COc1ccc(Oc2ncc3nc(-c4ccccc4)c(=O)n(C[C@H]4CCCO4)c3n2)cc1,> 20 µM
8,O=c1c(-c2ccc(F)cc2)nc2cnc(N3CCOCC3)nc2n1CCc1ccccc1,> 20 µM
9,O=C(c1ccncc1)N1CCC2(CC1)CCN(C(c1ccccc1)c1ccccc1)CC2,> 20 µM
10,COCCn1c(=O)c(C)nc2cnc(N3CCN(C)CC3)nc21,> 20 µM
11,c1ccc2c(Nc3ccncc3)nc(-c3ccc4c(c3)OCO4)nc2c1,> 20 µM
12,COc1ncc2nc(-c3cc(F)cc(F)c3)c(=O)n(-c3ccccc3)c2n1,> 20 µM
13,COc1ccc(C(=O)N2CCC3(CC2)CN(C(=O)Nc2ccccc2)C3)cc1,> 20 µM
14,CCNc1ncc2nc(-c3ccc(Cl)cc3)c(=O)n(CCC#N)c2n1,> 20 µM
15,COCCn1c(=O)c(-c2ccccc2)nc2cnc(OCc3ccccc3)nc21,> 20 µM
16,Clc1ccccc1-c1nc(NCc2cccnc2)c2ccccc2n1,> 20 µM
17,FC(F)(F)c1cc(CN2CCC3(CCNCC3)CC2)cc(C(F)(F)F)c1,> 20 µM
18,O=c1c(-c2ccc(F)c(F)c2)nc2cncnc2n1Cc1ccccc1Cl,> 20 µM
19,COCCn1c(=O)c(-c2cc(F)cc(F)c2)nc2cnc(OC)nc21,> 20 µM
20,COCC(=O)N1CCC2(CC1)CCN(C(=O)NC(C)C)CC2,> 20 µM
